These results are taken from PubChem BioAssay (EPA / NIEHS).

Activity calls are given as the source filed them. The calls were made as follows: active = hit-call score of the fitted dose curve at least 0.9, where 1 is the maximum; inactive = score below 0.9.

Read-out in the test: Pyruvate Dehydrogenase Kinase 4 (PDK4), PDK4 (gene 5166)
As to the kind of experiment: LTEA_HepaRG_PDK4: Life Technologies and Expression Analysis (LTEA) Assay for Pyruvate Dehydrogenase Kinase 4 (PDK4) using HepaRG (AID 2283525). The settings on record: mRNA level, 48 h; actives raise or lower the signal. As to the method:
LTEA_HepaRG is a cell based, multiplexed-readout assay that uses HepaRG, a human liver cell line, with measurements taken at 48 hours after chemical dosing on a 96-well plate.LTEA_HepaRG_PDK4 is one of 102 assay component(s) measured in the LTEA HepaRG cell culture assay. It is a marker of Diseases associated with PDK4 including Platelet Glycoprotein Iv Deficiency and Diabetes Mellitus, Noninsulin-Dependent.Data from the assay component LTEA_HepaRG_PDK4 was analyzed into 1 endpoint. This assay endpoint, LTEA_HepaRG_PDK4, was analyzed with bidirectional fitting relative to DMSO as the negative control and baseline of activity. Using a type of inducible reporter, measures of mRNA induction for gain or loss-of-signal activity can be used to understand regulation of transcription factor activity. To generalize the intended target to other relatable targets, this assay endpoint is annotated to the kinase intended target family, where the subfamily is serine/threonine kinase.
A total of 1060 chemcials from the ToxCast library were tested in eight-point concentration-response experiments. Cell culture and cytotoxicity assays were conducted at Thermo Fisher Scientific's Custom Services facility (Madison, WI). A single lot of human HepaRG cells (Thermo Fisher Scientific, Frederick, MD) was used for the cell culture experiments. 96-well format collagen type I coated plates of human HepaRG cells were prepared using established methods. Briefly, cryopreserved HepaRG cells were thawed, plated at a density of approximately 100,000 cells/well in HepaRG Thaw, Plate, and General Purpose media (HPRG770, Thermo Fisher Scientific), and incubated for 48 hours. 0.5% DMSO was selected as vehicle control to balance the requisite need of DMSO in HepaRG cultures to maintain differentiation (for example, baseline metabolism, proportions of hepatocytes vs. cholangiocytes), while enabling further hepatic receptor pathway activation (for example, PXR and CAR) in response to chemical exposure. 48 hours after plating, the culture medium was replaced with HepaRG Serum-Free Incudtion Media. Cells were exposed to each test chemical in duplicate and maintained in CO2 incubators for another 48 hours. Chemical plates were thawed to room temperature and 200x concentrations of treatment groups were prepared. 8-point conentration-reponse curves were made with the highest exposure at 100 uM, followed by half-log dilutions, all in 0.5% DMSO. Each test plate contained variouse controls, induction positive controls (1mM phenobarbital), cytotoxicity positive controls ([…] aflatoxin B1), vehicle controls (0.5% DMSO), and total lysis controls (0.5% DMSO). Cell morphology images were taken using an Essen IncuCyte FLR automated microscope, with six 96-well plates imaged in about 24 minutes. Images were captured and exported and JPEG files. Spent culture media was transfered to black-well plates for the LDH assay, and remaining media was sorted at -80 C for later use. Cells were treated with RLT buffer and frozen until shipped for gene expression analysis. Total RNA was isolated from the cell suspension in 75 uL of Buffer RLT (Qiagen, Germantown, MD 20874) by Quintiles/Expression Analysis (Durham, NC) using a custom isolation procedure. Total RNA from each plate well was transferred to a preamplification plate. Fluidigm's 96.96 Dynamic ArrayTM (Fluidigm, Amsterdam, the Netherlands) technology was used for gene expression analyses by quantitative reverse transcription polymerase chain reaction (qRT-PCR, performed by Quintiles/Expression Analysis, Durham, NC)89. Standard TaqManTM Assays (Applied Biosystems/ThermoFisher Scientific, Foster City, CA) were used to assess the expression of 93 genes selected based on their selectivity and sensitivity to important hepatic receptors known to be modulated by environmental chemicals; importance in human hepatocyte functionality; and hepatotoxicity. […]
Turning to `CC(=O)OCC(COC(C)=O)OC(C)=O`, the outcome was inactive.

Take `COc1ccc(OC(F)(F)F)cc1CN[C@H]1CCCN[C@H]1c1ccccc1`: the molecule was classed as inactive.

For the molecule `COc1ccc(C(=O)Nc2nc3ccccc3c(NCc3ccccc3)c2C#N)cc1`, the molecule was classed as inactive.

`CN(C)CCCN1c2ccccc2Sc2ccc(Cl)cc21`: the molecule was classed as inactive.

Take `NC(=Nc1ccccc1)Nc1ccccc1`: the molecule was called inactive.

Regarding `NCCOCCOCCN`, the result was inactive.

For `CO[C@@H]1COCC[C@@H]1N[C@@H]1CC[C@@](C(=O)N2CCc3ncc(C(F)(F)F)cc3C2)(C(C)C)C1`, the result was inactive.

In the case of `CCCCOC(=O)CCCCC(=O)OCCCC`, the call was inactive.

Consider `Cc1cc(SC2=C(O)C[C@@](CCc3ccc(N)cc3)(C(C)C)OC2=O)c(C(C)(C)C)cc1CO`, for which the AC50 is 13.5 µM (active).

For `O=C1NC(=O)C(c2ccccc2)(c2ccccc2)N1`, the molecule was called inactive.

Consider `CC(=O)OC1CC(C)OC(C)O1` (stereo not given), for which the outcome was inactive.

Consider `O=C(O)c1[nH]n(-c2ccc(S(=O)(=O)O)cc2)c(=O)c1N=Nc1ccc(S(=O)(=O)O)cc1`, for which the call was inactive.

As to `C/C=C/c1ccc(OC)cc1`, the molecule was classed as inactive.

As to `O=C1c2c(O)cccc2Cc2cccc(O)c21`, the molecule was classed as inactive.

With `CCc1cc(C2=C(C(=O)O)N(c3ccccc3C(F)(F)F)S(=O)(=O)c3ccccc32)cc2c1OCO2`, the AC50 is 50 µM (active).

Take `CCCCC(CC)COC(=O)CCCCCCCC(=O)OCC(CC)CCCC` (stereo not given): the call was inactive.

Regarding `CC(C)(C)c1ccccc1`, the outcome was inactive.

For the molecule `Cc1c(C)c2c(c(C)c1O)CCC(C)(COc1ccc(CC3SC(=O)NC3=O)cc1)O2` (stereo not given), the call was inactive.

For the molecule `CCCCC(CC)CO` (stereo not given), the result was inactive.

Regarding `N[C@@H](Cc1c[nH]c2ccccc12)C(=O)O`, the molecule was classed as inactive.

`CCc1nc(N)nc(N)c1-c1ccc(Cl)cc1`: the half-maximal activity concentration (AC50) was 50 µM (active).

For the molecule `C=CCc1ccc(OC)c(OC)c1`, the outcome was inactive.

`Cc1occc(=O)c1O`: the molecule was called inactive.

Consider `CCCCCCCCCCCCCCCCO`, for which the AC50 was 66.3 µM (active).

As for `O=[Si]=O`, the outcome was inactive.

As to `CC(C)(O)c1ccc(CNC(=O)c2cccnc2Oc2ccc(F)cc2)cc1`, the call was inactive.

On to `CSc1ccc(Oc2ccc(S(N)(=O)=O)cc2CN(C)C)cc1C`, for which the result was inactive.

As for `CCCCCCC(C=O)=Cc1ccccc1`, the molecule was classed as inactive.

Regarding `C#CC(O)C(CC)CCCC` (stereo not given), the outcome was inactive.

As to `CC(N)=O`, the molecule was classed as inactive.

Turning to `O=NO`, the outcome was inactive.

As for `CC(COCC(C)OC(=O)c1ccccc1)OC(=O)c1ccccc1` (stereo not given), the molecule was classed as inactive.

For the molecule `CC(=O)[C@@]1(O)CC[C@H]2[C@@H]3CCC4=CC(=O)CC[C@]4(C)[C@H]3CC[C@@]21C`, the call was inactive.

For the molecule `COC(=O)[C@H]1[C@H]2C[C@@H]3c4[nH]c5cc(OC)ccc5c4CCN3C[C@H]2C[C@@H](OC(=O)c2cc(OC)c(OC)c(OC)c2)[C@@H]1OC`, the outcome was inactive.

As to `CC(=O)S[C@H](C(=O)N[C@H]1Cc2ccccc2[C@H]2CCC[C@@H](C(=O)O)N2C1=O)C(C)C`, the result was inactive.

As for `CC1=C(C)S(=O)(=O)CCS1(=O)=O`, the concentration at half-maximal activity (AC50) is 62 µM (active).

Take `CC(C)OC(=O)C(C)(C)Oc1ccc(C(=O)c2ccc(Cl)cc2)cc1`: the AC50 was 16.7 µM (active).

On to `O=C(O)CN(CC(=O)O)CC(=O)O`, for which the molecule was classed as inactive.

For `Cc1cc(Cc2ccc(N)c(C)c2)ccc1N`, the call was inactive.

On to `NC1CCCCC1`, for which the molecule was classed as inactive.
